In PubChem BioAssay (NCI):
This is part of a sample that, as a whole, favours compounds with a hit. Of some 83,000 tested, about 20% had one in any assay.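 Percent growth is the endpoint: 0 to 100 indicates growth inhibition (40 means 60% inhibition), 0 means no net growth, and negative values indicate cell death.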 Unmarked numbers belong to inactive results. The source made the active and inactive calls. The calls were made as follows: active = growth percent below 10; inactive = the rest.

Tests used:
Assay in all cases: NCI-60 one-dose screen, 48 h (100 = growth as untreated, 0 = no growth, -100 = all killed)
Conditions in all cases: 10 µM unless noted
SR leukemia = system: SR leukemia
OVCAR-8 ovarian = system: OVCAR-8 ovarian
OVCAR-5 ovarian = system: OVCAR-5 ovarian
OVCAR-4 ovarian = system: OVCAR-4 ovarian
SK-OV-3 ovarian = system: SK-OV-3 ovarian
IGROV1 ovarian = system: IGROV1 ovarian
OVCAR-3 ovarian = system: OVCAR-3 ovarian
HS 578T breast = system: HS 578T breast
NCI/ADR-RES ovarian = system: NCI/ADR-RES ovarian
T-47D breast = system: T-47D breast
BT-549 breast = system: BT-549 breast
SW-620 colon = system: SW-620 colon
MCF7 breast = system: MCF7 breast
HCT-116 colon = system: HCT-116 colon
HCC-2998 colon = system: HCC-2998 colon
KM12 colon = system: KM12 colon
MDA-MB-435 melanoma = system: MDA-MB-435 melanoma

SMILES	growth (SR leukemia)	growth (OVCAR-8 ovarian)	growth (OVCAR-5 ovarian)	growth (OVCAR-4 ovarian)	growth (SK-OV-3 ovarian)	growth (IGROV1 ovarian)	growth (OVCAR-3 ovarian)	growth (HS 578T breast)	growth (NCI/ADR-RES ovarian)	growth (T-47D breast)	growth (BT-549 breast)	growth (SW-620 colon)	growth (MCF7 breast)	growth (HCT-116 colon)	growth (HCC-2998 colon)	growth (KM12 colon)	growth (MDA-MB-435 melanoma)
COc1cccc(-c2nc(-c3ccc(NC(=O)OC(C)C)cc3)[nH]c2-c2ccnc(Br)c2)c1	-2.3% (active)	27.3%	53.7%	32.9%	33.3%	35.5%	26.2%	-17.2% (active)	27.7%	6.55% (active)	48%	34.2%	10.5%	13.2%	39.5%	17%	–
CCOC(=O)c1sc2ncc(-c3ccc(C)cc3)n2c1C	112%	94.7%	95.9%	95.4%	81.3%	71.3%	97.2%	96.7%	92.9%	89%	107%	93.4%	86.7%	93%	93.3%	86.6%	–
COc1cc2oc(-c3ccc(O)cc3)cc(=O)c2c(O)c1-c1c(OC)cc(O)c2c(=O)cc(-c3ccc(O)cc3)oc12	5.09% (active)	28.1%	101%	67.8%	37.5%	16.7%	29.3%	17.5%	79.6%	82.8%	–	25.2%	38%	20.5%	72.5%	43.4%	1.08% (active)
Cc1cccc(NC2=C(Cl)C(=O)c3nc(C)ccc3C2=O)c1	1.13% (active)	6.03% (active)	-43% (active)	-97.5% (active)	74.5%	-54.1% (active)	-31.8% (active)	-16.5% (active)	13.8%	-50.2% (active)	3.34% (active)	-13.7% (active)	-57.8% (active)	-47.6% (active)	3.47% (active)	33.5%	–
COc1cccc(-c2nc(-c3ccc(NS(=O)(=O)c4ccccc4)cc3)[nH]c2-c2ccnc(Br)c2)c1	8.32% (active)	33.4%	48.3%	34.2%	63.1%	44.6%	30.2%	7.88% (active)	40.8%	14.2%	51.3%	34.3%	9.68% (active)	17%	21.8%	8.67% (active)	–
CCCCCCCCCCCCCCCCCCOc1ccc(CC(=O)OCC[N+]2(C)CCCCC2)cc1	102%	96.9%	100%	86.8%	104%	92.6%	101%	108%	104%	92.6%	112%	96.2%	91%	57.7%	97.4%	101%	–
Cc1cccc2c1S/C(=C/c1ccc([N+](=O)[O-])cc1)C2=O	86.8%	105%	41.3%	112%	88.2%	82.7%	105%	99.7%	110%	85%	124%	30.2%	9.54% (active)	17.1%	122%	107%	–
O=C(Nc1ccc(I)cc1F)c1cc(I)ccc1O	3.39% (active)	12.7%	21.6%	22.3%	13.9%	18.4%	4.35% (active)	3.07% (active)	5.58% (active)	-0.561% (active)	–	10.8%	3.31% (active)	5.17% (active)	17.6%	2.37% (active)	2.77% (active)
CCOc1cccc(NC2=C(Br)C(=O)C(C)=C(C)C2=O)c1	74.7%	91.5%	95.7%	56.7%	88%	58.6%	87.6%	91.2%	96.5%	-35.3% (active)	96.4%	105%	18.4%	52%	119%	106%	–
NCCNc1nc2ccccc2c2c(=O)c3cc(F)ccc3sc12	-20.5% (active)	79.2%	91.4%	60.3%	83.3%	70.9%	66.8%	74.8%	78.8%	88.7%	–	-29.1% (active)	52.6%	22%	4.32% (active)	34.5%	58.6%
N#C/C(=C\c1ccc(F)cc1)n1nc2cccc(F)c2n1	13.7%	81.2%	79.7%	34%	74.9%	73.1%	-3.76% (active)	27.6%	8.9% (active)	33%	–	18.9%	14.1%	20.8%	93.8%	16.4%	-55.4% (active)
O=S(=O)(Nc1ccc(-c2nc(-c3cccc(OCCN4CCOCC4)c3)c(-c3ccnc(Br)c3)[nH]2)cc1)c1ccccc1	-18.7% (active)	32.3%	54.5%	40.6%	59.1%	43.7%	46.1%	0.194% (active)	54.1%	26.6%	54.3%	43.5%	9.52% (active)	23.6%	19.1%	8.86% (active)	–
O=[N+]([O-])c1ccccc1NCSc1ccc(Cl)cc1	65%	95.5%	114%	108%	109%	123%	109%	99.7%	–	93.3%	69.2%	101%	91.9%	83.8%	84.3%	79.2%	93.8%
Cc1cccc2c3c(sc12)C(c1ccc(Cl)cc1)C(C#N)=C(N)O3 (stereo not given)	15.8%	22.2%	23.3%	58.4%	60.1%	23.8%	-17.3% (active)	15.9%	9.13% (active)	45.9%	17.9%	26.9%	9.7% (active)	14.2%	18.3%	9.62% (active)	–
Cc1ccc(NC2=C(Cl)C(=O)c3nc(C)ccc3C2=O)cc1	21.8%	-49.4% (active)	-11.6% (active)	-97.9% (active)	88.7%	-75.5% (active)	-76.7% (active)	27.9%	30.6%	-47.5% (active)	44.9%	-30.7% (active)	-66.1% (active)	-39.5% (active)	4.99% (active)	36.6%	–
